From ChEMBL document CHEMBL3988442, “University of Dundee, Small-Polar-MMV Screening Library” (2021)
For part of these data: Results with a measured potency or affinity are listed apart.

How the values were obtained:
Design in all cases: scale not given: direction of the effect not stated beside the values
[1] = target: Protein translocase subunit SecA (Escherichia coli (strain K12)) (UniProt P10408); experiment: Assay to Identify E. coli SecA ATPase Inhibitors; format: functional; settings: 30 µM
[2] = target: T1, Ubiquitin-activating enzyme e1, putative (Leishmania donovani (strain BPK282A1)) (UniProt E9BSI1); experiment: Leishmania donovani Ubiquitin Activating Enzyme (LdE1); format: functional; settings: 30 µM
T1 sequence (whole entry): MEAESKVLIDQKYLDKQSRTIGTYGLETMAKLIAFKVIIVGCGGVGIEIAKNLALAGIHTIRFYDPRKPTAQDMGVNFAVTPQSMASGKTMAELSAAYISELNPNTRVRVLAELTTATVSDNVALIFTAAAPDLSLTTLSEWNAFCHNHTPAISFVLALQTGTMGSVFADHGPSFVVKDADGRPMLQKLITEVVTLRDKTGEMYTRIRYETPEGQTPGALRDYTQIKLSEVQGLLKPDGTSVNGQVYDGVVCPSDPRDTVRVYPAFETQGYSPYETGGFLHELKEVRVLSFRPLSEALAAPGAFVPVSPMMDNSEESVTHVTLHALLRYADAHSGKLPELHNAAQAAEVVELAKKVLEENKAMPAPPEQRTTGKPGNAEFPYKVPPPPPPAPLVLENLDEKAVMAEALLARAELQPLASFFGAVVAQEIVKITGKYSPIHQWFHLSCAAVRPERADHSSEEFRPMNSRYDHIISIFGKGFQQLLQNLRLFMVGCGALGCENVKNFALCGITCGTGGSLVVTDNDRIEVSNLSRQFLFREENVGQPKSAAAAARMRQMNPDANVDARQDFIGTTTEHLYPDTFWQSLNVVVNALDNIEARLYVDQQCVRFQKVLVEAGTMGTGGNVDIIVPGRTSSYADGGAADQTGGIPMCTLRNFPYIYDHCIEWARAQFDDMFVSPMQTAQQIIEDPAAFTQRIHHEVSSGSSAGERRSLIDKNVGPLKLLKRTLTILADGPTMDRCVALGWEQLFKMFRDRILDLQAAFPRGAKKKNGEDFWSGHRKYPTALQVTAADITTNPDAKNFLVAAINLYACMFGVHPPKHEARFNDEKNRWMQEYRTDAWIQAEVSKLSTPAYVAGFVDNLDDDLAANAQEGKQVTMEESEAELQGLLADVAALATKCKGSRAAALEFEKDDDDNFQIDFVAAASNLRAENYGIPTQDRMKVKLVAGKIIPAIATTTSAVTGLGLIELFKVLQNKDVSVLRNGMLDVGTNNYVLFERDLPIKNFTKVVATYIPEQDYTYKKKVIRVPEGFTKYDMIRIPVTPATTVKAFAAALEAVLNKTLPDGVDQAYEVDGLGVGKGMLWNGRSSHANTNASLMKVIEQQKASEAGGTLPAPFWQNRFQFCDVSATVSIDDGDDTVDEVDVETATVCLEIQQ

[3] = target: T2, Aspartate--tRNA(Asp/Asn) ligase (Mycobacterium tuberculosis (strain ATCC 25618 / H37Rv)) (UniProt P9WFW3); experiment: Assay for Asp RNA synthetase-1 from Mycobacterium tuberculosis; format: functional; settings: 30 µM; also: in the data most compounds retested in dose-response had high values
T2 sequence (whole entry): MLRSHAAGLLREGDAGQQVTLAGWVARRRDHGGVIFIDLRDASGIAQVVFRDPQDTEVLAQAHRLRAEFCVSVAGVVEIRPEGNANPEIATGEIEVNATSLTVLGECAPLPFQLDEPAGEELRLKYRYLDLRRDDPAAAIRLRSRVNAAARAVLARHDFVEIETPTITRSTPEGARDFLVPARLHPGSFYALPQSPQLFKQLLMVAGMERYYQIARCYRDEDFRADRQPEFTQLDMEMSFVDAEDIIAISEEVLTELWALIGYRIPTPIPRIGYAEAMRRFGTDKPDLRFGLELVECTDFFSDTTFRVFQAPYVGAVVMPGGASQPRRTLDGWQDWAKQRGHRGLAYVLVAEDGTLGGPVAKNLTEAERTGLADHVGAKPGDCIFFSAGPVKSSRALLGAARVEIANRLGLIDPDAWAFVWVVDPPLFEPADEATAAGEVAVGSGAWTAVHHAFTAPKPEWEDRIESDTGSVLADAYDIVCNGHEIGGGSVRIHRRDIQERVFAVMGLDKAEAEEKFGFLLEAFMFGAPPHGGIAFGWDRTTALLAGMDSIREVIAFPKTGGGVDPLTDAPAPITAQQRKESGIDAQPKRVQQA

[4] = target: Sialic acid-binding Ig-like lectin 9 (Homo sapiens) (UniProt Q9Y336); experiment: Hs-Siglec9 ALPHAscreen SOP 20170721; settings: 10 µM
Trypanosoma cruzi = experiment: Trypanosoma cruzi phosphomannomutase and mannose-1-phosphate guanylyltransferase assay; format: functional; settings: 10 µM
[5] = target: T3, Arginase-2, mitochondrial (Homo sapiens) (UniProt P78540); experiment: in vitro enzyme assay to detect the production of urea directly proportional to the activity of Arginase II; format: functional; settings: 33.3 µM; also: in the data most compounds retested in dose-response had high values
T3 sequence (whole entry): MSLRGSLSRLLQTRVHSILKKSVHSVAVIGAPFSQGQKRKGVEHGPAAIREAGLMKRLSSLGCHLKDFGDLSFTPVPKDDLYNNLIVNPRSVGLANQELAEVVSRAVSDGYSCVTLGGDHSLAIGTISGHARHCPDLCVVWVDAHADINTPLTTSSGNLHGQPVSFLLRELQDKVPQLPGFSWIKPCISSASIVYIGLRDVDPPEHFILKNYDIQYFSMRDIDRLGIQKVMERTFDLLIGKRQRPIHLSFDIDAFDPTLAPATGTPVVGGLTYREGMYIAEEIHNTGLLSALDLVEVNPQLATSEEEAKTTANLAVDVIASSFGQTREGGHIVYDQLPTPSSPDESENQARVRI

[6] = target: T4, Proteasome subunit beta (Trypanosoma cruzi) (UniProt O96673); experiment: Trypanosoma cruzi proteasome chymotrypsin-like activity (TcProtChymo) assay.; also: in the data most compounds retested in dose-response had high values; format: functional; settings: 9.37 µM
T4 sequence (whole entry): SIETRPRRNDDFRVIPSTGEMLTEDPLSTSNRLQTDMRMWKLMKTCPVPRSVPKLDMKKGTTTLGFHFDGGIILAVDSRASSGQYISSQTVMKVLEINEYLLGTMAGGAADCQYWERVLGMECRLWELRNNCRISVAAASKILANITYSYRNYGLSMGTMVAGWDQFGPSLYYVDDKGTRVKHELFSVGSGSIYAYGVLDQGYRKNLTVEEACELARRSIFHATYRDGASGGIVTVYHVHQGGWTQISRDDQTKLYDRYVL

Homo sapiens = organism: Homo sapiens; experiment: To identify inhibition of the IFN signalling (Jak-Stat) pathway via expression of an eGFP reporter gene under the control of an IFN-stimulated response element (ISRE) containing MxA promoter.; format: functional; settings: 30 µM
[7] = target: Shiga toxin 2 (Escherichia coli O157:H7) (UniProt P09385+P09386); experiment: E. coli 0.157:H7 Shiga Toxin SOP - stx2 screening assay; format: functional; settings: 30 µM
[8] = target: T5, Tyrosyl-tRNA synthetase, putative (Trypanosoma cruzi (strain CL Brener)) (UniProt Q4DSP6); experiment: Trypanosoma cruzi tyrosyl tRNA synthetase (TcYRS) _High Tyrosine SOP; format: functional; settings: 30 µM; also: in the data most compounds retested in dose-response had high values
T5 sequence (whole entry): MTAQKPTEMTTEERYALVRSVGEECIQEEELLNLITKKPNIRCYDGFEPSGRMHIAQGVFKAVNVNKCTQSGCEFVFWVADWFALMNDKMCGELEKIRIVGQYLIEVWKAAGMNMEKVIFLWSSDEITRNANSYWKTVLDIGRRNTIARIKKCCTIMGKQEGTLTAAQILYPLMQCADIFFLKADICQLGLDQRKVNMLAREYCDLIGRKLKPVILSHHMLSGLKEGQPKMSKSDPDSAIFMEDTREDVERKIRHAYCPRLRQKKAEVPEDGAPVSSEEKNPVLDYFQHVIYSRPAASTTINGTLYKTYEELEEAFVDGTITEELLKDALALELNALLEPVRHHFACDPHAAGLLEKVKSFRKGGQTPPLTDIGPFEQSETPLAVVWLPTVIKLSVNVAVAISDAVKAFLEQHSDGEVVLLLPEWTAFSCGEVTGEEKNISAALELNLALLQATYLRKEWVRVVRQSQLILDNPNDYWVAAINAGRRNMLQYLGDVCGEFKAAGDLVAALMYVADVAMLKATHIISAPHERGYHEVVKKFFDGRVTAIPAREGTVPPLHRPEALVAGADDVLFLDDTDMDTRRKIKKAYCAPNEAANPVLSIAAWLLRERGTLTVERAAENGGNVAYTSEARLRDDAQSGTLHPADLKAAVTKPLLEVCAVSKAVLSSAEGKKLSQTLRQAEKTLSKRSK

[9] = target: T5, Tyrosyl-tRNA synthetase, putative (Trypanosoma cruzi (strain CL Brener)); experiment: Trypanosoma cruzi tyrosyl tRNA synthetase (TcYRS) SOP; format: functional; settings: 30 µM
[10] = target: Chromo domain-containing protein 1 (Saccharomyces cerevisiae (strain ATCC 204508 / S288c) (Baker's yeast)) (UniProt P32657); experiment: ScCHD-1 Enzyme Inhibition Assay; format: functional; settings: 30 µM; also: in the data most compounds retested in dose-response had high values
[11] = target: AMP-activated protein kinase, AMPK (Homo sapiens) (UniProt P54646+O43741+P54619+Q9UGJ0+Q9Y478+Q13131+Q9UGI9); experiment: AMP-dependent Kinase enzyme assay. An in vitro enzyme assay that detects ADP turnover that is directly proportional to AMPK activity. This uses naive AMPK that is activated during the assay with MK-8722; format: functional; settings: 30 µM

Chain of Chromo domain-containing protein 1 (Saccharomyces cerevisiae (strain ATCC 204508 / S288c) (Baker's yeast)) (P32657 whole entry, the tested form may be a part): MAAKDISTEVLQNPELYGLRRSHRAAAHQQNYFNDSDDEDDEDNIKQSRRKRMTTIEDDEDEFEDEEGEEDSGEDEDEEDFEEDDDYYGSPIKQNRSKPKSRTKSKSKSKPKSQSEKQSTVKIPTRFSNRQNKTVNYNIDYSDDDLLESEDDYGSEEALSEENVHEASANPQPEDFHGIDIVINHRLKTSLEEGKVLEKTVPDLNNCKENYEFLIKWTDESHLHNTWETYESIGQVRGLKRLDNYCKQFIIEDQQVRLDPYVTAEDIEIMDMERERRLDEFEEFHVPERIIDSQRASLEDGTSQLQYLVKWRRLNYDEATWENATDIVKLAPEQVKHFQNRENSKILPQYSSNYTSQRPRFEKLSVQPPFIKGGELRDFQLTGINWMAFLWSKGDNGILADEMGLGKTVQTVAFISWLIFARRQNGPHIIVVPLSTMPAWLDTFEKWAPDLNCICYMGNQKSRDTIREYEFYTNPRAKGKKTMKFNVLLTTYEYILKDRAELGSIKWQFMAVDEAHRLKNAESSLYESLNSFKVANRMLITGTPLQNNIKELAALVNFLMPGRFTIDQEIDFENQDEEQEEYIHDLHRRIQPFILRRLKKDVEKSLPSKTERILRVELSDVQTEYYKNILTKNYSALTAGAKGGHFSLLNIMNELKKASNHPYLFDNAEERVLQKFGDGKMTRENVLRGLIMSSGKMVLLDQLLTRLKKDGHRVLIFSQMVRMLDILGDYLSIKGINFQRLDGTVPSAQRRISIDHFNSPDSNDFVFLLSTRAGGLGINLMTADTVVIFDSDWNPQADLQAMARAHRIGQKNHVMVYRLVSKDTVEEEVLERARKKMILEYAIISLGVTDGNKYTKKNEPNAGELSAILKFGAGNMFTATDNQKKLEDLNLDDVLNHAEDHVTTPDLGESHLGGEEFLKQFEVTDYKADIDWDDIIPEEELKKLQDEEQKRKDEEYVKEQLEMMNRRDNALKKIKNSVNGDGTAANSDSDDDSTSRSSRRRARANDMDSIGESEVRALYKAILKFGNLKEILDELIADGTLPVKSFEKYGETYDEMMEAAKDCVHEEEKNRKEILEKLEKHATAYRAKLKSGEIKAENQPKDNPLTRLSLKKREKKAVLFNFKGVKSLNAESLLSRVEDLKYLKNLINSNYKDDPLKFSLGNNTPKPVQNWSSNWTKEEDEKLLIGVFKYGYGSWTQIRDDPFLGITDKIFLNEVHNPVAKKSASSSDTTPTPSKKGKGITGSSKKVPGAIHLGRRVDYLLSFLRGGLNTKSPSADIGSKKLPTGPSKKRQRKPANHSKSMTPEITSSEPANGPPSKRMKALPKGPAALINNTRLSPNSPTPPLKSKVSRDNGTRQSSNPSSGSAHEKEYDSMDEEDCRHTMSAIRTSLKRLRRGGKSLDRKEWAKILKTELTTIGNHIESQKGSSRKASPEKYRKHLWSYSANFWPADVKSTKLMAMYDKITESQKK
Chain of Protein translocase subunit SecA (Escherichia coli (strain K12)) (P10408 whole entry): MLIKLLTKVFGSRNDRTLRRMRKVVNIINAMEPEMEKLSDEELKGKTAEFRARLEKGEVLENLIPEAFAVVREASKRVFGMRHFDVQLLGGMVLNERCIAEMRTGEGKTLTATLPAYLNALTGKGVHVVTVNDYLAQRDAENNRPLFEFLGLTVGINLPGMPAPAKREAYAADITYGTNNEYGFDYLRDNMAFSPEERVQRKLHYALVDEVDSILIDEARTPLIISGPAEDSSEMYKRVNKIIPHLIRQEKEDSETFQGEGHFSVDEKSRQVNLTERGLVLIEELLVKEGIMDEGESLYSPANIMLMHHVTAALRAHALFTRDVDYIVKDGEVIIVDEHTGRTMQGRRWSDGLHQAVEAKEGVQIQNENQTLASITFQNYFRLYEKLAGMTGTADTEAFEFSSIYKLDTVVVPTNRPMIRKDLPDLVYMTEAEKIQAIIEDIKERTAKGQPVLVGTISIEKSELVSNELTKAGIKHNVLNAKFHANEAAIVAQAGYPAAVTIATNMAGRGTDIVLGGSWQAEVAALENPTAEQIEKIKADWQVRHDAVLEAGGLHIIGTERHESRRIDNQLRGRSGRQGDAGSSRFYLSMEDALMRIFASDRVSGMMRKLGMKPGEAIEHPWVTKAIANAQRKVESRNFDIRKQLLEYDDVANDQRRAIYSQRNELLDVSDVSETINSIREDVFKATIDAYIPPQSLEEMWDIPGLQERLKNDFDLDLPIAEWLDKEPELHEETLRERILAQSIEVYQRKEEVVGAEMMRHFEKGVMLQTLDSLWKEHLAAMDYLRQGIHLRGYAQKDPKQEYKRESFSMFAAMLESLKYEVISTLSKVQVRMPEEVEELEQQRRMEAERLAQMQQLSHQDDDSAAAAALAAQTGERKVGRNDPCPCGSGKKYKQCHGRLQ
Chain of Sialic acid-binding Ig-like lectin 9 (Homo sapiens) (Q9Y336 whole entry): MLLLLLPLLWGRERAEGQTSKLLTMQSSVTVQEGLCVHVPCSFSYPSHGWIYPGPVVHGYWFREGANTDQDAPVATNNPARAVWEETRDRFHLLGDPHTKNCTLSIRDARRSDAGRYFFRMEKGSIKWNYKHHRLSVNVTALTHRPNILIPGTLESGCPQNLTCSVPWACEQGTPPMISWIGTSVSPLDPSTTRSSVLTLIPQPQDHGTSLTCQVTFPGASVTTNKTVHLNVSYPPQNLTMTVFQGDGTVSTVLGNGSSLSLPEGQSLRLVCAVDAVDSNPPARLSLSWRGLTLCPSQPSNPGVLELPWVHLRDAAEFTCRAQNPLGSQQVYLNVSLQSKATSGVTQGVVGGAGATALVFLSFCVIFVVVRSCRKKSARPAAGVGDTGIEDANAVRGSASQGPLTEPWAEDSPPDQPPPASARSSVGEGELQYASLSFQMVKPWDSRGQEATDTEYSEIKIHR

SMILES | Percent Effect [1] | Percent Effect [2] | Percent Effect [3] | Percent Effect [4] | Percent Effect (Trypanosoma cruzi) | Percent Effect [5] | Percent Effect [6] | Percent Effect (Homo sapiens) | Percent Effect [7] | Percent Effect [8] | Percent Effect [9] | Percent Effect [10] | Percent Effect [11]
O=C(Cc1ccc(-n2cccn2)cc1)N1CCN2CCCCC2C1 (stereo not given) | -4.18% | -10.7% | -7.19% | 2.63% | -5.42% | 3.55% | 9.58% | 0.299% | -24.9% | 1.58% | 5.13% | -13.6% | 
O=C(C1CC(=O)N(c2ccccc2Br)C1)N1CCC2(CC1)OCCO2 (stereo not given) | -3.76% | -10.7% | 2.47% | -2.82% | -3.21% | 2.6% | 11.2% | 0.465% |  | 1.64% | 8.64% | -2.41% | -5.79%
Cc1noc(C)c1CN1CC[C@H]2OCC[C@@]2(C(=O)N2CCCO2)C1 | -4.42% | 6.49% | 6.12% | -7.21% | -3.6% | 3.24% | 16.5% | -11.1% | -3.97% | 11.1% | 10.3% | 3.94% | 
CC(C)c1nccc([C@H]2C[C@@H]3CCN(Cc4ccco4)C[C@H]3O2)n1 | -6.35% | -3.9% | 9.38% | 3.38% | 4.58% | -7.69% | 14.4% | 3.14% | 5.36% | 6.84% | 15.4% | 1.21% | 
Cc1cc(CN2CC[C@H]3C[C@H](C(=O)N(C)C)O[C@@H]3C2)no1 | -4.45% | 3.9% | -0.0763% | 14.4% | 5.36% | 12.6% | 13.3% | -6.77% | -6.84% | 2.63% | -5.13% | 20.4% | 
CCc1nc(CN2CCN(C(=O)Cc3c(C)noc3C)CC2)cs1 | -0.475% | 12.8% | -3.43% | -11.1% | 2.72% | 2.87% | 6.06% | 10.4% | -8.34% | 6.22% | 13.2% | -5.04% | 
CNCCc1nc2cc(F)ccc2[nH]1 | -3.21% | 0% | 5.99% | -3.69% | -6.13% | 5.21% | 5.23% | 4.18% |  | -4.92% | -8.64% | -3.45% | -8.1%
c1ccc(N2CCCC3(CCN(Cc4nccs4)C3)C2)nc1 (stereo not given) | -1.98% | 14.3% | -1.46% | 3.73% | 0.75% | -5.94% | 18.4% | 4.2% | 7.26% | 10.6% | 20% | -11.5% | 
Fc1cnc(N2CCCC3(CCN(Cc4ccsc4)C3)C2)nc1 (stereo not given) | -5.76% | 3.9% | 9.59% | -1.26% | 3.02% | -5.26% | 8.56% | -2.16% | -9.72% | 6.84% | 7.69% | 14.2% | 
CSc1nccc(N2CCN(C)C3(CCNC(=O)CC3)C2)n1 (stereo not given) | -5.63% | 8% | -0.126% | 2.82% | -1.66% | 5.73% | 12.6% | -2.91% |  | 3.83% | 13.6% | -6.95% | -1.22%
